Hits are enriched below; roughly 4.5% of the tested compounds scored in any of these assays.
Efflux pump inh – blocks antifungal efflux pumps in multiplex yeast assay; actives 0.44% (n = 330,000); inhibition, % at 10 µM; S. cerevisiae Candida pump triplex, Nile Red efflux;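 active = plate passing quality check with inhibition over a set limit, or well fluorescence over plate mean plus 4 SD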;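 also: Nile Red retained in pooled yeast measured as flow cytometry median fluorescence; higher means more Nile Red kept so more efflux inhibition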
HDAC3 inhib – inhibitors of human histone deacetylase 3 | O15379 | inhibition, % at 8.3 µM | actives 0.15% (n = 320,000) | recombinant HDAC3, fluorogenic peptide/trypsin coupled, fluorescence; in the data active = inhibition above about 26%, passing the limit was not always enough; inconclusive = no clear call, values can overlap the other calls
Rtt109 Vps75 – inhibitors of Candida albicans Rtt109/Vps75 histone acetyltransferase. AID 540336. Q5AAJ8. inhibition, % at 34.9 µM. purified Rtt109/Vps75, ThioGlo CoA-SH fluorescence, 4 h. actives 0.16% (n = 330,000);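 active = inhibition of at least 50% in every replicate; inconclusive = best replicate reaches 50% inhibition but some replicates fall short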
Rce1 inh – blocks yeast Ras-converting enzyme | calls only | actives 0.27% (n = 290,000) | AID 2563 | Q03530 | yeast membranes, quenched prenylated peptide cleavage fluorescence;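 active = fall in fluorescence gain of 50% or more versus controls, with final raw signal at or below 3038400; inconclusive = same 50% fall but final raw signal above 3038400; inactive = fall in fluorescence gain under 50%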
Target sequence (Q03530 whole entry, looked up): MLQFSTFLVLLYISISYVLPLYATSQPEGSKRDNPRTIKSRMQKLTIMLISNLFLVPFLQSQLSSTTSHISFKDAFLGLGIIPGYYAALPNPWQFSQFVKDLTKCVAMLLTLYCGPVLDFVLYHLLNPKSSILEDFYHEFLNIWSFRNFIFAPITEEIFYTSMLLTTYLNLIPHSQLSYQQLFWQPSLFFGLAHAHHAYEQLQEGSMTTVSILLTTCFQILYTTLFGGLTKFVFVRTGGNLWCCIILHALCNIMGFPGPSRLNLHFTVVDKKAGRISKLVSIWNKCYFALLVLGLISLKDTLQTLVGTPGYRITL
ALR inh – human ALR oxidase inhibition via reduced H2O2; AID 485317; purified ALR, DTT oxidation, H2O2 HRP-luminol luminescence; actives 3.8% (n = 290,000); inhibition, % (concentration not given with the values);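 active = mean replicate inhibition above about 79%, with every replicate also reaching it, limit read from the data; inconclusive = only one of the two criteria met; inactive = mean below limit and not every replicate reaching it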
Target sequence (P55789 whole entry, looked up): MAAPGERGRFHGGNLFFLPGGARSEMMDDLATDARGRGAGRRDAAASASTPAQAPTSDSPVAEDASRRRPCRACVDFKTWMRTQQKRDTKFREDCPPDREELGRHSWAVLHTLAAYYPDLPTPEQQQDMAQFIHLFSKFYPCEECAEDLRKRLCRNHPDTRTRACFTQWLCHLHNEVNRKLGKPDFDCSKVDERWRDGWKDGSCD
GRK2 inh – blocks RNA aptamer binding to human GRK2; inhibition of aptamer binding, % at 10 µM; P25098; bead flow cytometry, FAM-aptamer displacement from GRK2; actives 0.59% (n = 330,000);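 active = inhibition of aptamer binding above 40%, roughly 3 SD of noise, on plates passing a quality check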;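 also: median bead fluorescence of bound FAM aptamer so fluorescent compounds give negative values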
GRK2 inh confirm – confirmation of human GRK2 inhibitors displacing RNA aptamer; shares compounds with GRK2 inh; bead-bound GRK2, FAM-aptamer displacement, flow cytometry; aptamer displacement, % at 10 µM; actives 4% (n = 2,000);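 active = aptamer displacement above 40%, near three times the noise of non-fluorescent compounds, on plates passing quality checks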;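 also: negative values mostly reflect intrinsic compound fluorescence rather than true enhancement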
Aptamer quench – quenches fluorescent RNA aptamer, GRK2 hit artifact; shares compounds with GRK2 inh; Fluorescent RNA aptamer beads, quenching, flow cytometry; active compounds read high; fluorescence change (kMESF span), kMESF (test concentration not listed); 110 tested, under 10 active; AID 504521;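 active = compounds whose bead fluorescence drops by more than 37 kMESF across the dose range, marking them as dye quenchers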
FAM quench CP1 – aptamer fluorescence quenching in GRK2 counter-screen. Carboxyfluorescein RNA aptamer on beads, flow cytometry quenching; active compounds read low. AID 504580. 2,000 tested, under 10 active. shares compounds with GRK2 inh. fluorescence response (% of DMSO), % at 10 µM;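 active = compounds that quench the bead-bound fluorescent RNA probe, cutting fluorescence to under half of the solvent control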;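 also: counterscreen run without GRK2 so only probe quenching by compound is measured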
GRK2 confirm 2 – confirmation of human GRK2 inhibitors binding RNA aptamer site. inhibition of aptamer binding, % at 10 µM. bead-bound GRK2, FAM-aptamer displacement, flow cytometry. shares compounds with GRK2 inh. 360 tested, under 10 active;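 active = inhibition of aptamer binding above 40%, about triple the noise seen with nonglowing compounds, on plates passing quality control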;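 also: negative values mostly come from compounds that fluoresce themselves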
Aptamer quench 2 – counter-screen for GRK2 aptamer inhibitors: fluorescent aptamer quenchers. shares compounds with GRK2 inh. Streptavidin beads, FAM-RNA aptamer fluorescence quenching, flow cytometry. 25 tested, under 10 active. change in fluorescence (kMESF span), kMESF (test concentration not listed);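 active = compounds quenching the bead-bound labeled aptamer, with fluorescence dropping by more than 37 kMESF over the dose range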
FAM quench CP2 – counter-screen for GRK2 binding hits: quenchers of fluorescent RNA aptamer; shares compounds with GRK2 inh; carboxyfluorescein RNA aptamer beads, flow cytometry quenching; active compounds read low; fluorescence response vs DMSO, % at 10 µM; 360 tested, under 10 active; AID 588494;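 active = response vs DMSO under 50%, meaning signal dropped by over half, treated as fluorescence quencher; inconclusive = no clear call, values can overlap the other calls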;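 also: labelled aptamer on streptavidin beads without GRK2 as a quench counter-screen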
FAM quench DR – aptamer fluorescence quenching in GRK2 powder counter-screen; fluorescence ratio to DMSO, % at 11.1 µM; Bead-bound FAM RNA aptamer fluorescence quenching, flow cytometry; active compounds read low; 35 tested, under 10 active; shares compounds with GRK2 inh; AID 588496;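 active = compounds that dim the fluorescent label, raw bead signal shifting by over 33 units between lowest and highest dose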
Hits are given with their value; n = inactive; u = inconclusive; x = not tested or not shown.

SMILES	Efflux pump inh	HDAC3 inhib	Rtt109 Vps75	Rce1 inh	ALR inh	GRK2 inh	GRK2 inh confirm	FAM quench CP1	others
O=C(Nc1ccccc1N1CCOCC1)c1cc2ccccc2o1	n	n	n	x	n	n	x	x
CC(=O)N1CCN(S(=O)(=O)c2ccc3c(c2)CCC(=O)N3)CC1	n	n	n	x	n	n	x	x
CN(C)S(=O)(=O)c1cccc(COc2ncnc3c(Cl)cc(Cl)cc23)c1	n	n	n	n	n	90	n	n
COc1ccccc1NC(=O)COC(=O)C1=NN(c2ccccc2)C(=O)CC1	n	n	n	x	n	n	x	x
COCCCn1c(SCC(=O)NCc2ccco2)nc2sc3c(c2c1=O)CCC3	n	n	n	n	94	n	x	x	GRK2 confirm 2=n;FAM quench CP2=n
COc1ccc(CNC(=O)CCS(=O)(=O)c2ccc(Br)cc2)cc1	n	n	n	n	n	89.0	n	n	Aptamer quench=n;Aptamer quench 2=n;FAM quench DR=n
CN(C)S(=O)(=O)c1cccc(COC(=O)c2ccc(Cl)cc2O)c1	n	n	n	n	n	n	x	x
Cc1cc(NC(=O)c2ccc(Cl)cc2)no1	n	n	n	n	n	71	n	n
COc1ccc(CNC(=O)C2CC=CCC2C(=O)O)cc1OC (centres undefined)	n	n	n	n	n	n	x	x	GRK2 confirm 2=n;FAM quench CP2=n
Cc1cc(C)nc(OC(=O)c2c(Cl)cc(Cl)cc2Cl)n1	n	n	n	n	n	n	x	x
CC(C)Cc1nnc(NC(=O)c2ccc3c(=O)n4c(nc3c2)CCC4)s1	n	n	n	n	n	n	x	x
O=C1CCC(C(=O)N2CCSCC2)CN1Cc1cccc(C(F)(F)F)c1 (centres undefined)	n	n	n	n	n	n	x	x
CCOc1ccc(CCNC(=O)CCS(=O)(=O)c2ccc(Br)cc2)cc1OCC	n	n	n	n	x	n	n	n	Aptamer quench=n;FAM quench DR=n
O=C(Oc1ccc(Cl)c2cccnc12)N1CCCCC1	n	n	x	n	n	n	x	x
Cc1cc2cc(CNC(=O)Nc3ccc(Cl)c(Cl)c3)ccc2n1C	n	n	n	n	x	n	n	n
O=C(Cn1c(NCCO)nc2ccccc21)NCC1CCCO1 (centres undefined)	n	x	n	n	n	100.0	n	n
O=C(NCc1ccccc1Cl)C(=O)NCC1OCCN1S(=O)(=O)c1ccc(F)cc1 (centres undefined)	n	n	n	n	n	n	x	x
Cc1cc(OCc2nc(-c3ccncc3)no2)cc(C)c1Cl	n	n	n	n	n	47	n	n
COc1ccccc1-c1cc(C(F)(F)F)nc(S(=O)(=O)CCCC(=O)NC(C)C)n1	n	n	n	n	n	n	x	x
O=S(=O)(Nc1nc2cc3c(cc2nc1Cl)OCCO3)c1ccccc1	n	n	n	n	n	48.0	n	n
N#CCNc1ccc([N+](=O)[O-])cc1C#N	n	n	n	n	n	n	x	x
O=C(CCS(=O)(=O)c1ccc(Br)cc1)NCCc1ccccc1	n	n	n	n	n	70.0	42.9	n	Aptamer quench=n;Aptamer quench 2=n
COc1ccc(-n2c(SCC(=O)Nc3ccccc3OC)nc(O)c(Cc3ccccc3)c2=O)cc1	n	n	n	n	n	n	x	x
COc1cc(/C=C/C(=O)OC[C@H]2O[C@H](OC3(CO)OC(CO)C(O)C3O)[C@H](O)[C@@H](O)[C@@H]2O)ccc1O (some centres undefined)	n	n	n	x	u	n	x	x
CC(=O)c1ccc(OCc2cc(C(=O)NCCc3ccc(Cl)cc3)no2)cc1	n	n	n	n	n	n	x	x
SMILES	Efflux pump inh	HDAC3 inhib	Rtt109 Vps75	Rce1 inh	ALR inh	GRK2 inh	GRK2 inh confirm	FAM quench CP1	others
COc1ccccc1-[n+]1c(C)cc(/C=C2\Sc3ccccc3N2C)cc1C	n	u	u	n	98	68	62	n	Aptamer quench=n
Cc1ccc(NC2CCCN(C(=O)CCC(=O)c3ccccc3)C2)cc1C (centres undefined)	x	x	n	n	x	x	x	x
O=C(COC(=O)Cc1ccc(-c2ccccc2)cc1)NCc1ccccc1	n	n	n	n	n	n	n	n
NCCCC[C@@H]1NC(=O)c2cc([N+](=O)[O-])cc(I)c2SC[C@@H](C(N)=O)NC(=O)[C@H](Cc2ccc(O)cc2)NC1=O	n	n	n	n	n	69	n	n
Cc1sc2nc(SCC(=O)NCc3ccco3)[nH]c(=O)c2c1C	n	n	n	x	n	n	x	x	GRK2 confirm 2=n;FAM quench CP2=n
Cc1cc2ccccc2n1CCNC(=O)c1cccs1	n	x	n	n	n	98.0	80.6	n	Aptamer quench=n;FAM quench DR=n
Cc1c(NS(=O)(=O)c2cccc(C(=O)NC(C)c3ccccc3)c2)c(=O)n(-c2ccccc2)n1C (centres undefined)	x	x	n	x	x	x	n	n
Cc1ccc2c(c1)-n1c(nc3cc(Cl)ccc3c1=O)C(CC(C)C)NC2=O (centres undefined)	n	n	x	x	n	n	x	x
Cc1cccc(O)c1C	n	x	n	x	x	n	x	x
CC(=O)N/C(=C\c1ccccc1)C(=O)OCC(=O)NC1CCS(=O)(=O)C1 (centres undefined)	n	n	n	x	n	n	x	x
O=c1[nH]c(CN2CCN(c3ccccc3)CC2)nc2ccccc12	n	n	n	n	n	n	x	x	GRK2 confirm 2=n;FAM quench CP2=n
Cc1cc(C(=O)COc2ccc(F)cc2Br)c(C)n1C1CC1	x	x	n	x	x	x	x	x
NNc1ccc2nnc(C(F)(F)C(F)(F)C(F)(F)F)n2n1	n	n	x	n	n	80.0	n	n
NS(=O)(=O)c1ccc(CCNC(=O)CCS(=O)(=O)c2ccc(Br)cc2)cc1	n	n	n	n	n	87.0	x	x	GRK2 confirm 2=74.3;Aptamer quench 2=n;FAM quench CP2=n;FAM quench DR=n
